Results from PubChem BioAssay (NCATS).
Results filed as inconclusive are left out. The source made the active and inactive calls. The call rests on the fitted dose curve; in most records, active means well fitted activation curve with a large enough effect; inconclusive means small, poorly fitted or top-dose-only effect; inactive means no such curve, though single readings can be large or run the other way.

assay: Validation screen for small molecules that induce genotoxicity in human embryonic kidney (HEK293T) cells expressing luciferase-tagged ELG1 (AID 493106); conditions: luminescence; series mostly up to 46.1 µM
Description: NIH Molecular Libraries Probe Production Network [MLPCN]
NIH Chemical Genomics Center [NCGC]
Assay Provider: Kyungjae Myung, NHGRI, NIH
Keywords: MLPCN, qHTS, NCGC, genotoxicity, cancer
Cancer cells divide rapidly compared to normal cells in the body. During cell division, cancer cells need to duplicate their genome by DNA replication. The failure of genome duplication leads to cancer cells' death. Therefore, inhibitors of DNA replication could specifically kill cancer cells. Based on this concept, many chemotherapeutic agents were developed and have been used to treat cancer patients. However, there are a limited number of agents available in the clinical setting, and some of those that do exist have low efficacy and severe side effects. Therefore, if we can find the compounds that effectively block DNA replication either by directly damaging DNA or by inhibiting other cellular mechanisms, the options for cancer treatment will be broadened. With this in mind, we developed a quantitative high-throughput ELG1-luciferase reporter gene assay. Since the level of human ELG1 protein is enhanced in response to genetic stresses, increases in luciferase activity can be used to identify compounds that cause genetic stress.
For genotoxicity screening, 2,000 cells in 5 uL/well were dispensed into white, solid-bottom 1536-well plates using a solenoid-based dispenser. Following transfer of 23 nL compound or DMSO vehicle by a pin tool, the plates were incubated 16 hr at 37 °C and 5% CO2. 5 ul ONE-Glo (Promega) was then added to each plate and following a 30 min incubation at room temperature, luciferase activity was quantified on a ViewLux CCD-based plate reader.

Row | Compound | outcome
1 | NC(=O)c1cccc(N)c1 | inactive
2 | N[C@@H](Cc1ccc(O)c(O)c1)C(=O)O | inactive
3 | Cc1ccc(S(=O)(=O)N[C@@H](Cc2ccccc2)C(=O)CCl)cc1 | inactive
4 | O=C(O)C1CCCN(CCC=C(c2ccccc2)c2ccccc2)C1 (centres undefined) | inactive
5 | CCN1CCCC1CNC(=O)c1cc(S(N)(=O)=O)ccc1OC (centres undefined) | inactive
6 | CCN(CC)CCn1c(=O)c(Cc2ccc(OC)cc2)nc2ccccc21 | inactive
7 | CCCCS(=N)(=O)CCC(N)C(=O)O (centres undefined) | inactive
8 | COc1cc2nc(N3CCCN(C)CC3)nc(NC3CCN(Cc4ccccc4)CC3)c2cc1OC | inactive
9 | CCN(CC)CC#CCOC(=O)C(O)(c1ccccc1)C1CCCCC1 (centres undefined) | inactive
10 | NC(=O)c1ccc2[nH]ccc2c1 | inactive
11 | CC1=C(C(=O)O)N2C(=O)[C@@H](NC(=O)C(N)c3ccccc3)[C@H]2SC1 (some centres undefined) | inactive
12 | CC1CC2C3CCC4=CC(=O)C=C[C@]4(C)[C@@]3(F)[C@@H](O)C[C@]2(C)[C@@]1(O)C(=O)CO (some centres undefined) | inactive
13 | CC(C)NCC(O)c1ccc(NS(C)(=O)=O)cc1 (centres undefined) | inactive
14 | COc1cc2ncnc(Nc3cccc(Cl)c3)c2cc1OC | inactive
